# Test results published in PubChem BioAssay AID720597 (Broad Institute, 2013).
# Potency and affinity values are given separately. Unmarked numbers belong to inactive results.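 The calls were made as follows: active = fitted half-maximal dose no more than twice the top valid tested dose, for compounds that lower signal; inconclusive = fit invalid, or curve flat with activity between -70 and -30; inactive = potency past limit, curve flat within ±30, or signal increasing.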
# Target: NAD-dependent protein deacylase sirtuin-5, mitochondrial (Homo sapiens) (UniProt Q9NXA8)
# Sequence (Q9NXA8 whole entry, looked up): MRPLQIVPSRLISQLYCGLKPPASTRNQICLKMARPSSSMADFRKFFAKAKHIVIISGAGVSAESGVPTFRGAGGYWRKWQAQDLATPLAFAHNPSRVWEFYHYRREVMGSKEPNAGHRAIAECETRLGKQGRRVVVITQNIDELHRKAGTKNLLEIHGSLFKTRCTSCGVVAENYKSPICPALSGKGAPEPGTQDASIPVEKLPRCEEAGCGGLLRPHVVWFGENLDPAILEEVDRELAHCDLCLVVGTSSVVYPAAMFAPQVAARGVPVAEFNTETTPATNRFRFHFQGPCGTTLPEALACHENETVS
# Test: SIRT5 deacylase inhibitors, dose response, biochemical, fluorescence imaging, cherry-pick, set 6 (AID 720597);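 also: lower AMC signal can also come from blocking the trypsin step; 0% = median of neutral control wells and -100% = median of positive control wells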
# Details: Purified SirT5, succinyl-peptide-AMC/trypsin fluorescence; series mostly up to 15 µM; activity change, negative = inhibition: at the top concentration
row,Compound,"activity change, negative = inhibition"
1,COCCNC(=O)c1cc2c(c(-c3cccc(-c4cccc(F)c4)c3)n1)[C@H](CCO)N(S(=O)C(C)(C)C)C2 (some centres undefined),-23.3%
2,COc1cccc(S(=O)(=O)N(C)C[C@H]2Oc3cc(C4=CCCCC4)ccc3S(=O)(=O)N([C@@H](C)CO)C[C@@H]2C)c1,21.9%
3,CCCNC(=O)N1C[C@@H](O)COC[C@@H]2O[C@H](CC(=O)N3CCC(Cc4ccccc4)CC3)CC[C@H]21,-18.4%
4,COc1ccc(S(=O)(=O)Nc2ccc3c(c2)C(=O)N([C@@H](C)CO)C[C@H](C)[C@@H](CN(C)S(=O)(=O)c2ccccc2)OCCCC[C@@H](C)O3)cc1,6.19%
5,CCCNC(=O)N1CC2(C1)[C@H](c1ccccc1)[C@H](CO)N2Cc1cccc(F)c1,-7.43%
6,CC(C)NC(=O)N1CCCCN2[C@H](C1)[C@@H](c1ccc(C#CC3CC3)cc1)[C@@H]2CO,-14.1%
7,O=C(Nc1ccc2c(c1)OCO2)N[C@H]1CC[C@H](CCNC(=O)C2CC2)O[C@@H]1CO,22.9%
8,CCN(C[C@@H]1[C@@H](c2ccccc2)[C@H](CO)N1C(=O)C1CC1)C(=O)NC1CCCC1,38.9%
9,COc1ccccc1S(=O)(=O)N(C)C[C@@H]1Oc2cc(C#CCC3CCCC3)ccc2S(=O)(=O)N([C@H](C)CO)C[C@H]1C,-8.51%
10,COc1cccc(C(=O)Nc2ccc3c(c2)C(=O)N(C)C[C@H](OC)[C@@H](C)CN(CCc2ccccc2)[C@H](C)CO3)c1,6.36%
11,CC(C)CC#Cc1ccc2c(c1)O[C@@H](CN(C)C(=O)C1CCCCC1)[C@@H](C)CN([C@H](C)CO)S2(=O)=O,-8.59%
12,C[C@@H]1CN([C@@H](C)CO)C(=O)c2c(c3ccccc3n2C)-c2ccccc2CO[C@@H]1CN(C)Cc1cccc(O)c1,27.1%
13,COc1ccccc1-c1ccc2c(c1)O[C@@H](CN(C)S(=O)(=O)c1ccccc1)[C@H](C)CN([C@@H](C)CO)S2(=O)=O,-12%
14,COc1ccc(NC(=O)N(C)C[C@H]2OCCCC[C@@H](C)Oc3ccc(NC(=O)Cc4ccccc4)cc3C(=O)N([C@H](C)CO)C[C@@H]2C)cc1,0.973%
15,COc1ccc(NC(=O)Nc2cccc3c2O[C@@H](CN(C)Cc2ccc(C(F)(F)F)cc2)[C@@H](C)CN([C@H](C)CO)C3=O)cc1,-31.3%
16,CN1c2ccc(-c3ccccc3)cc2[C@H]2[C@H](CCN2C(=O)Cc2ccccn2)[C@H]1CO,-17.4%
17,Cc1ccc(S(=O)(=O)N(C)C[C@@H]2OCCCC[C@H](C)Oc3ccc(NS(=O)(=O)c4ccc(F)cc4)cc3C(=O)N([C@H](C)CO)C[C@H]2C)cc1,-26.5%
18,COc1ccc(S(=O)(=O)N(C)C[C@H]2OCCCC[C@@H](C)Oc3ccc(NS(=O)(=O)c4ccc(Cl)cc4)cc3C(=O)N([C@H](C)CO)C[C@H]2C)cc1,31.3%
19,C[C@@H]1CN([C@@H](C)CO)C(=O)Cc2cc(NS(=O)(=O)c3ccc(Cl)cc3)ccc2O[C@H]1CN(C)Cc1ccc(Cl)c(Cl)c1,5.95%
20,C[C@@H]1CCCCO[C@H](CN(C)Cc2ccc(C(F)(F)F)cc2)[C@@H](C)CN([C@@H](C)CO)C(=O)c2cc(NS(=O)(=O)c3ccc(F)cc3)ccc2O1,-12.9%

row,Compound,"activity change, negative = inhibition"
1,CN(C)Cc1cn(CC[C@H]2CC[C@@H](NC(=O)Nc3ccccc3F)[C@@H](CO)O2)nn1,7.23%
2,Cc1ccc(S(=O)(=O)N(C)C[C@@H]2Oc3ncc(C#Cc4ccc(C(F)(F)F)cc4)cc3C(=O)N([C@H](C)CO)C[C@@H]2C)cc1,18.9%
3,COc1ccc(S(=O)(=O)Nc2ccc3c(c2)C(=O)N([C@H](C)CO)C[C@@H](C)[C@@H](CN(C)Cc2ccc(Oc4ccccc4)cc2)O3)cc1,4.75%
4,CO[C@@H]1CN(C)C(=O)c2ccc(NS(C)(=O)=O)cc2OC[C@@H](C)N(Cc2nccs2)C[C@H]1C,-9.11%
5,O=C1CN(S(=O)(=O)c2ccccc2)C[C@@H]2[C@H](c3ccc(C#Cc4ccccc4)cc3)[C@H](CO)N12,3.33%
6,O=C(C1CCCC1)N1CC2(C1)[C@H](c1ccccc1)[C@@H](CO)N2Cc1ccc(Cl)cc1,-8.55%
7,COc1ccc(C#Cc2ccc([C@H]3[C@@H](CO)N4C(=O)CN(C(C)=O)C[C@H]34)cc2)cc1,-18.8%
8,Cc1noc(C)c1S(=O)(=O)Nc1ccc2c(c1)CC(=O)N([C@H](C)CO)C[C@H](C)[C@H](CN(C)Cc1ccncc1)O2,-7.37%
9,C[C@H]1CN([C@@H](C)CO)C(=O)c2cccc(NC(=O)c3nc4ccccc4s3)c2O[C@H]1CN(C)Cc1ccc(C(F)(F)F)cc1,4.41%
10,CC(C)(C)[S@@](=O)N1Cc2cc(C(=O)O)nc(-c3cccc(-c4cccc(F)c4)c3)c2[C@H]1CCO,-23.9% [at 13.5 µM]
11,Cc1noc(C)c1NC(=O)Nc1ccc2c(c1)C(=O)N([C@H](C)CO)C[C@H](C)[C@@H](CN(C)C(=O)Nc1ccc(C(F)(F)F)cc1)OCCCC[C@H](C)O2,5.14%
12,COc1ccc(S(=O)(=O)Nc2ccc3c(c2)C(=O)N([C@H](C)CO)C[C@H](C)[C@H](CN(C)S(=O)(=O)c2cccs2)OCCCC[C@H](C)O3)cc1,-12.3%
13,Cc1ccc(S(=O)(=O)N(C)C[C@H]2OCCCC[C@@H](C)Oc3ccc(NS(=O)(=O)c4ccccc4)cc3C(=O)N([C@@H](C)CO)C[C@H]2C)cc1,-23.3%
14,CCN1[C@@H]2c3ccc(-c4ccccc4)c(=O)n3C[C@@H]2[C@@H](CO)[C@@H]1C(=O)NCc1ccccc1,-19.4%
15,C[C@H]1CCCCO[C@H](CN(C)C(=O)Nc2ccc(C(F)(F)F)cc2)[C@@H](C)CN([C@@H](C)CO)C(=O)c2cc(NS(=O)(=O)c3ccc(Cl)cc3)ccc2O1,-6.61%
16,CCS(=O)(=O)N1CC(=O)N2[C@H](CO)[C@H](c3ccc(C4=CCCCC4)cc3)[C@@H]2C1,19.9%
17,C[C@@H]1CN([C@H](C)CO)C(=O)Cc2cc(NC(=O)Nc3ccc(F)cc3)ccc2O[C@H]1CN(C)C,-18.6%
18,CCCC(=O)Nc1ccc2c(c1)OC[C@H](C)N(Cc1ccccc1)C[C@H](C)[C@H](OC)CN(C)C2=O,-11.7%
19,C[C@@H]1CN([C@@H](C)CO)S(=O)(=O)c2ccc(/C=C/c3ccccc3)cc2O[C@@H]1CN(C)C(=O)NC1CCCCC1,-4.81%
